The record followed here is PubChem BioAssay AID652017 (The Scripps Research Institute Molecular Screening Center, 2013).

About 3,800 (1%) of roughly 370,000 compounds were called active. This excerpt belongs to a sample that is enriched for actives. Values without a mark were called inactive. Rule as the data show it: active = activation above about 7.8%; inactive = the rest.

The test is described as follows: SMARCA2 (BRM) function activators, primary screen, cell-based, luminescence, high throughput (AID 652017).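 Also: 0% = vehicle wells and 100% = reference activator wells.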 To be noted: MG213 cells, MMTV-luciferase reporter, dexamethasone, overnight; at 9.1 µM; active compounds read high. In general terms: In a reporter assay the amount or activity of a reporter protein is the signal.
As for `CCOc1ccccc1NC(=O)C12CC3CC(C1)CC(c1ccc(C)cc1)(C3)C2`, the activation is -1.92%. In the case of `Cc1cc(C)nc(Nc2n[nH]c(-c3ccccc3N)n2)n1` it was 8.89% (active); in that of `Cn1c(=O)n(C)c2cc(S(=O)(=O)Nc3ccc(F)cc3)ccc21`, -2.88%.

In the case of `COc1cccc(OCCOc2cccc(/C=N/n3cnnc3)c2)c1`, the activation was 10.1% (active). In the case of `COc1ccc(Cn2cccc(NC(=O)Nc3ccc(C#N)cc3)c2=O)cc1` it was -4.78%; in that of `CN(C)c1ccc(NC(=O)NC2CCCCN(Cc3ccc(Cl)cc3)C2=O)cc1` (stereo not drawn), -1.53%. For `CCOC(=O)c1csc(NC(=O)C2CCCN(S(=O)(=O)c3ccc(Cl)s3)C2)n1` (stereo not drawn), the activation is -3.75%. In the case of `CCCC(=O)N1c2ccc(-c3csc(N)n3)cc2CC1C` (stereo not drawn) it was 13.2% (active); in that of `COC(=O)c1ccc(NCc2cc(O)ccc2O)cc1`, 8.39% (active). With `C[C@H](CO)N1C[C@H](C)[C@@H](CN(C)S(=O)(=O)c2ccc(F)cc2)Oc2ccc(NC(=O)CCC(F)(F)F)cc2C1=O`, the activation is 1.28%. Regarding `CC(C)(C)n1nc(C2CC2)c(Br)c1NC(=O)c1ccccc1F`, the activation was -3.81%. The value for `Cc1ccnc(NC(=O)C2CCN(S(=O)(=O)c3c(C)c(C)cc(C)c3C)CC2)c1` was 9.5% (active); that for `Cc1c(C(=O)Nc2cccc(-c3nnc4n3CCCCC4)c2)oc2ccccc12` was -1.34%. In the case of `O=C(NC1CCCCN(Cc2ccc(Cl)cc2)C1=O)c1ccc(Br)cc1` (stereo not drawn) it was -1.79%. In the case of `O=C(CSc1nnc(-c2ccccn2)n1-c1ccc(Cl)cc1)Nc1ccccc1-c1ccccc1` it was -4.51%; in that of `CCOc1cc(NC(=S)NCCCOC)c(OCC)cc1NC(=O)c1ccco1`, 9.88% (active). In the case of `COCc1nc2ccccc2n1Cc1ccccc1Br`, the activation was -3.44%. In the case of `O=c1c2c(nc3n1CCCCC3)sc1c(O)cccc12` it was 10.3% (active). The value for `Cc1ccc(-c2nnc(SCC(=O)Nc3ccc(Oc4ccccc4)cc3)n2Cc2ccco2)cc1` was -4.83%; that for `O=C(COc1cc(Cl)c(Cl)cc1Cl)NC(=O)NC1CCCC1` was -2.73%; that for `CCCCCCCCN1C(=O)[C@@H](CC(=O)NCc2ccc(C)o2)C[C@@]2(C(=O)OC)C1=C[C@H](C(C)(C)C)O[C@@H]2C` was -5.88%. The value for `O=C(OCC(=O)c1cccs1)C1=COCCO1` was 8.48% (active); that for `CCN(CC)C(=O)CC[C@H]1CC[C@]2(CCCN(Cc3ccc(Cl)cc3)C2)O1` was -0.46%.

Turning to `Cc1ccc(S(=O)(=O)c2c[nH]c3ccc(C)cc3c2=O)cc1`, the activation was -1.93%. The value for `O=C(Nc1nnc(CCc2ccccc2)s1)C1CCCO1` (stereo not drawn) was 8.46% (active). In the case of `Cc1ccc(C(=O)C2CCN(CC(=O)NCCC(C)C)CC2)cc1` it was -3.11%; in that of `CN(C(=O)c1cccc(NC(=O)Cc2cccc([N+](=O)[O-])c2)c1)C1CCCCC1`, -2.39%; in that of `COc1ccc(C(=O)NC2=NCCS2)c(OC)c1`, 8.02% (active). In the case of `O=C(O)CN1c2cccc3cccc(c23)S1(=O)=O` it was -0.74%; in that of `CN1CCC[C@@H]1CCO[C@](C)(c1ccccc1)c1ccc(Cl)cc1`, -5.64%; in that of `CCOc1ccc(-c2c(C)n([O-])c3c([n+]2=O)CCCC3)cc1`, 0.92%.

As to `CCN(CC)C(=O)CC[C@@H]1CC[C@]2(CCCN(S(=O)(=O)C3CCCCC3)C2)O1`, the activation is -3.43%. Turning to `CCOC(=O)C1(Cc2ccccc2)CCN(Cc2cn(C(C)=O)c3ccccc23)CC1`, the activation is -3.37%. Take `CCC(CO)Nc1cccc2c1S(=O)(=O)N(Cc1cn(Cc3ccccc3C(F)(F)F)nn1)Cc1ccccc1O2` (stereo not drawn): the activation was -1.93%. As to `O=C(CSc1nc2ccccc2n1Cc1ccccc1)NNC(=S)Nc1ccccc1`, the activation is 4.3%. Turning to `CC(OC(=O)CNC(=O)c1ccco1)C(=O)Nc1ccc(Cl)cn1` (stereo not drawn), the activation is -2.28%. In the case of `COc1ccccc1N(CC(=O)Nc1ccc(C(F)(F)F)cc1)S(C)(=O)=O` it was -1.17%; in that of `COCC(C)n1c(SCc2ccc(C(=O)OC)o2)nc2ccccc2c1=O` (stereo not drawn), 9.35% (active).

For `O=C(N1CCOCC1)N1CC[C@H]2[C@H](CCCN2Cc2ccc(F)cc2)C1`, the activation is -1.37%. For `CCCOc1ccc(-c2nc(N)n[nH]2)cc1`, the activation is 8.06% (active). The value for `COc1ccc(CN(CCN2CCOCC2)C(=O)c2ccc(C)cc2)cc1OC` was -0.94%. Regarding `Nc1ccc2c(c1)C(=Cc1cccnc1)c1ccccc1-2`, the activation is 0.27%. In the case of `Cc1ccccc1C#CC1=CC(=O)CC(C)(C)C1` it was 9.9% (active); in that of `COC(=O)[C@]12C[C@H](CC(=O)NCc3ccc(C)o3)C(=O)N(CCC3=CCCCC3)C1=C[C@H](C(C)(C)C)O[C@@H]2C`, 3.47%; in that of `COC(=O)[C@]12CCCCC=C1N(Cc1ccco1)C(=O)[C@H](CC(=O)NCC1CCCCC1)C2`, -5.18%.

As for `Cc1ccc(Cn2cc(CN3[C@@H](C)COc4cc(Br)ccc4S3(=O)=O)nn2)cc1`, the activation is -6.23%. As for `CCn1c2ccc(F)cc2c2nnc(SCCN3CCOCC3)nc21`, the activation was 0.99%. `O=S(=O)(c1ccccc1)N1CCC(c2nc3ccccc3o2)CC1`: the activation was -4.23%. The value for `FC(F)(F)c1cccc(Cn2ccc3ccc(-c4ccc5ccn(Cc6ccccc6)c5c4)cc32)c1` was -1.65%. The value for `CCCCCCNS(=O)(=O)c1ccccc1Br` was -0.14%; that for `COc1ccc(-c2cc(C(F)(F)F)nc(S(C)(=O)=O)n2)cc1OC` was -11.1%; that for `CC(=O)Nc1cc(-c2cccc(CO)c2)cn2c(-c3cccc(C(F)(F)F)c3)cnc12` was -2.27%. In the case of `CC(C)C(=O)NC(NC(=S)NC1CCS(=O)(=O)C1)C(Cl)(Cl)Cl` (stereo not drawn) it was 1.31%. Turning to `COC(=O)[C@]1(C#N)CC(=O)N(CC2CCCCC2)[C@@H]1c1ccccc1`, the activation was -6.17%. In the case of `Cc1ccc(Nc2nc(Cl)c(C=O)s2)cc1` it was 8.44% (active); in that of `O=C(Nc1cccc(Cl)c1)OC1CC2CC1[C@H]1CCCCN1[C@H]2Cc1ccccc1` (stereo partly drawn), -2.01%; in that of `COC(=O)C(C)n1cnc2c(nnn2-c2ccc(F)cc2)c1=O` (stereo not drawn), 2.24%. The value for `CC1(C)CC(=O)C=C(NCCCN2CCCC2=O)C1` was 0.48%; that for `CCCC[C@H](C(=O)N(CC)c1ccccc1)[C@@H](O)c1ccc2ccccc2c1` was -2.79%. In the case of `CCN(CC)CCNC(=O)c1ccc(NC(=O)c2cc(-c3ccncc3)nc3ccccc23)cc1` it was 8.42% (active); in that of `CCOC(=O)[C@]12CCCCC/C=C\1N(Cc1ccc(OC)cc1)C(=O)[C@H]2CC(=O)NCc1ccc(C)o1`, -0.44%.

For `O=C(Cn1[nH]c(=O)c2ccccc2c1=O)Nc1cccc(-c2nnc3n2CCCCC3)c1`, the activation was -0.49%. The value for `Cc1nn(C(C)(C)C)c(OC(=O)CC(C)C)c1S(=O)(=O)c1ccccc1` was -0.75%; that for `Cc1cc(Cl)ccc1C(=O)C1CCCN(C(=O)c2ccc3c(c2)OCO3)C1` (stereo not drawn) was 0.89%; that for `Cc1nc2ccc(NC(=S)N3CCC(C)CC3)cc2nc1C` was 7.91% (active). In the case of `O=C1C2CCCN2C(=O)N1CCCCN1CCN(c2cccc(C(F)(F)F)c2)CC1` (stereo not drawn) it was 2.48%; in that of `C[C@H](C(=O)N(C)c1ccccc1)[C@@H](O)c1ccc2ccccc2c1`, -2.92%. In the case of `CC(=O)c1ccc(S(=O)(=O)Nc2ccc(C(=O)NCC(c3ccccc3)N(C)C)cc2)cc1` (stereo not drawn) it was 5.98%. Turning to `CC(CCN1CCC(C(O)(c2ccccc2)c2ccccc2)CC1)Oc1ccc([N+](=O)[O-])cc1Cl` (stereo not drawn), the activation is 5.01%. The value for `CCCNC(=O)Nc1ccc2c(c1)C(=O)N(C)[C@H]1CC[C@H](CC(=O)NCC3CCCCC3)O[C@@H]1CO2` was -2.38%; that for `c1ccc(Cc2nn3c(Cn4cnc5ccccc54)nnc3s2)cc1` was -3.67%; that for `Cc1nc(N=C(N)N)nc2c(C)cccc12` was 18.7% (active). In the case of `CCOc1ccc(C(=O)Nc2nccs2)cc1[N+](=O)[O-]` it was 5.63%; in that of `Cc1ccc(-c2c[n+](=O)c3c(n2[O-])CCC3)cc1`, -3.37%; in that of `CCOc1ncccc1C(=O)OCC(=O)N1c2ccccc2CC1C` (stereo not drawn), -1.56%.

Turning to `Cc1cc(NC(=O)[C@H](C)NC(=O)c2ccco2)ccc1Br`, the activation was -1.37%. In the case of `COc1ccc(S(=O)(=O)N(CC(=O)N/N=C/c2ccc(C(=O)O)cc2)Cc2ccccc2)cc1OC` it was 0.18%; in that of `NC1=NN(c2cccc(C(=O)O)c2)C(=O)C1`, -1.73%. In the case of `CCCCNC(=O)C[C@H]1C[C@@]2(C(=O)OC)C(=C[C@H](COCc3ccccc3)O[C@@H]2C)N(Cc2ccc(Cl)cc2Cl)C1=O` it was -3.4%. Regarding `COc1ccc(-n2c(SCC(=O)NC3CCCC3)nnc2-c2ccncc2)cc1`, the activation was -4.56%. In the case of `O=C(NCC1COc2ccccc2O1)c1ccc(NC(=O)c2cc(F)ccc2F)cc1` (stereo not drawn) it was -5.67%; in that of `CC(=O)Nc1cc(-c2ccc(N3CCN(C)CC3)cc2)cn2c(-c3cccc(C(=O)N(C)C)c3)cnc12`, 5.35%; in that of `Cc1ccccc1NC(=O)C1CCN(c2ncccn2)CC1`, -1.72%.

For `O=C(Nc1ccccn1)C1CCN(S(=O)(=O)c2ccc3c(c2)OCCO3)CC1`, the activation is -2.23%. In the case of `CCOC(=O)[C@]12CCCCC/C=C\1N(Cc1ccc(OC)cc1)C(=O)[C@H]2CC(=O)N1CCOCC1`, the activation was -3.81%.

`O=C(Nc1ccc2sc3ccccc3c(=O)c2c1)c1ccccc1Cl`: the activation was 5.49%.

On to `Cc1cc(C)c2nc(N3CCC(C(=O)NCCN4CCOCC4)CC3)sc2c1`, for which the activation was -1.84%. With `CC(C)CCC(C)NC(=O)c1ccc2nccnc2c1` (stereo not drawn), the activation was 0.02%.
